Results as given in PubChem BioAssay (NCI).
The panel holds about 83,000 compounds, 20% with a hit somewhere; the sample as a whole holds those more often.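 A percent growth of 40 corresponds to 60% growth inhibition; 0 means no net growth; -100 means all cells died. Active threshold: below 10.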 Values without a mark were called inactive. The source made the active and inactive calls.

What follows are molecules tested on OVCAR-8 ovarian (assay: NCI-60 one-dose screen, 48 h (100 = growth as untreated, 0 = no growth, -100 = all killed)). Conditions: 10 µM unless noted.
`Cc1cn(-c2cc(NC(=O)c3cncc(C#Cc4cnc(N)c5ncccc45)c3)cc(C(F)(F)F)c2)cn1` showed a growth of 64.5%.
`O=C(Cn1cc(CSc2nc3ccccc3o2)nn1)Nc1ccc(F)cc1F` was tested, and the growth was 103%.
In the case of `Cc1c2cnccc2c(C)c2c1c1cc(C#N)ccc1n2C`, the growth is reported as 6.24% (active).
In the case of `CNC(=O)c1ccccc1Oc1nc(Nc2cc(OC)c(OC)c(OC)c2)ncc1Br`, the growth is reported as 72.2%.

What follows are molecules tested on OVCAR-5 ovarian in the same assay as above. Conditions: 10 µM unless noted.
`COCCOc1cc2ncnc(N3CCN(c4ncc(S(=O)(=O)N5CCCCC5)cn4)CC3)c2cc1OCCOC` showed a growth of 114%.
For `COC(=O)[C@]1(C)CCC[C@]2(C)[C@H]3C[C@H]4C(C(C)C)=C[C@]3(CC[C@H]21)[C@@H]1C(=O)CC[C@H](OCCC#N)[C@@H]14`, the growth was 129%.
For `O=C(O)CCN1C(=O)/C(=C/C(Cl)=C/c2ccccc2)SC1=S`, the growth was 57.8%.
With `O=C(/C=C/c1cccc(Cl)c1)c1ccc(Nc2nc(Nc3ccc(F)cc3)nc(Nc3ccc(Cl)cc3)n2)cc1` the growth was 98%.
`CC(C)(Sc1cc(C(C)(C)C)c(O)c(C(C)(C)C)c1)Sc1cc(C(C)(C)C)c(OC(=O)CCCC(=O)O)c(C(C)(C)C)c1` showed a growth of 100%.
Work on `Fc1cc2c(cc1Cl)N(c1ncnc3ccc(-c4ccc5n[nH]nc5c4)cc13)CC2` yielded a growth of 76.5%.
For `CCSC(SCC)c1ccc(Cl)cc1`, the growth was 109%.
Molecule `O=C(Nc1nc2ccc(C(=O)N3CCN(/C=C/c4ccccc4)CC3)cc2s1)c1ccc(NCCc2ccccc2)c([N+](=O)[O-])c1` has a growth of 83.6%.
`O=S(=O)(Nc1cc(F)cc(Cl)c1)c1ccc(-c2cnc(C3CC3)o2)cc1` gave a growth of 50.8%.
`COC(=O)c1c(C)nc(C)c2c1C(=O)C(Br)=C(NCc1ccccc1)C2=O` gave a growth of 61.5%.
`COc1cc2c(c(OC)c1OC)CCC(c1cccc(C(=O)Nc3ccc(C#N)cc3)c1)O2` (stereo unspecified) was tested, and the growth was 79.3%.
With `O=C1c2ccccc2-c2c1c1c(=O)[nH]c3ccccc3c1n2Cc1ccccc1` the growth was 56.5%.
`O=C1c2c(c3c4ccccc4[nH]c3c3ccc4ccccc4c23)C(=O)N1CCN1CCNCC1` gave a growth of 99.5%.
`CC(C)=CCCC(C)c1ccc(C)c2c1OCN(CCCCCO)C2` (stereo unspecified) showed a growth of 87.4%.
Work on `COc1ccc(/C=N/NC(=O)c2ccc(-n3cc(-c4ccccc4)nn3)cc2)cc1OC` yielded a growth of 97.9%.
`CCN(CC)S(=O)(=O)c1ccc(S(=O)(=O)N2CCC[C@@H](C(=O)N3CCN(c4nc(C(C)C)no4)CC3)C2)cc1` gave a growth of 102%.
For `Cc1cc(N2CCN(CC(=O)Nc3ccc4c(ccn4C)c3)CC2)nc(N2CCCCCC2)n1`, the growth was 100%.
With `COc1ccc(Nc2ncc(Br)c(NCCCNC(=O)c3cccs3)n2)cc1` the growth was 60.6%.
Work on `NC(=O)C(=O)c1ccccc1NC=O` yielded a growth of 102%.
With `N#Cc1ccc2c(c1)C(=O)c1c-2n(CCCN)c(=O)c2cc([N+](=O)[O-])ccc12` the growth was 16.6%.
With `c1ccc(Cn2cc3c(c2)-c2oncc2CC3)cc1` the growth was 25.1%.
`O=C(CSC(=S)n1cnnc1)NC(=O)c1ccccc1` showed a growth of 100%.
For `O=C1/C(=C\c2ccc3nccnc3c2)SC(=S)N1CCc1ccc(O)cc1`, the growth was 102%.
With `COc1c(B(O)O)cccc1-c1nc2c(F)cc3[nH]ncc3c2c2c1CCCC2` the growth was 7.97% (active).
With `COc1c(B(O)O)cccc1-c1cc(C)c2c(ccc3[nH]ncc32)n1` the growth was 72.1%.
With `CSc1nnc(-c2cc3c([nH]c4ccccc43)c(-c3cccc(O)c3)n2)n1-c1ccccc1` the growth was 58.7%.
`C=C1C(=O)O[C@H]2[C@H]1CC/C(Cn1cc(-c3ccccc3)nn1)=C\CC[C@@]1(C)O[C@@H]21` was tested, and the growth was -2.95% (active).
Molecule `C=C(CBr)[C@@H]1CC[C@]2(C(=O)O)CC[C@]3(C)[C@H](CC[C@@H]4[C@@]5(C)CCC(=O)C(C)(C)[C@@H]5CC[C@]43C)[C@@H]12` has a growth of 89.8%.
In the case of `CCNCCNc1cc(C2CCCCC2)c(C#N)c2nc3ccccc3n12`, the growth is reported as 18.2%.
In the case of `COc1cc2c(c(OC)c1OC)CCC(c1cccc(C(=O)Nc3cccc(Cl)c3)c1)O2` (stereo unspecified), the growth is reported as 75.3%.
Work on `CCCCCCCC[C@@H]1N[C@@H](C(=O)OC)Cc2c1[nH]c1ccccc21` yielded a growth of 89%.
With `CC(=O)Oc1ccc(/C(=C(\C)c2ccc(Cl)cc2)c2ccc(OCCN3CCCCC3)cc2)cc1` the growth was 75.1%.
